This is an account of results in ChEMBL document CHEMBL1961873, “Compounds: GSK PKIS; Assays: Nanosyn kinase panel” (2012).

Usually inhibition stands for the relative decrease from the control value, in per cent.

The target in test [1] is Mitogen-activated protein kinase 3 (Homo sapiens) (UniProt P27361). Conditions: at 1 µM.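 Also: values are mean percent inhibition of MAPK3.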
For test [2], the target named is SRSF protein kinase 3 (Homo sapiens) (UniProt Q9UPE1). Conditions: at 0.1 µM.
The target is the same in test [3]. Conditions: at 1 µM.
Test [4] concerns the target Mitogen-activated protein kinase 14 (Homo sapiens) (UniProt Q16539). Conditions: at 0.1 µM.
Test [5] shares this target. To be noted: at 1 µM.
Test [6] concerns the target Mitogen-activated protein kinase 11 (Homo sapiens) (UniProt Q15759). To be noted: at 0.1 µM.
For test [7] the target is unchanged. To be noted: at 1 µM.
In test [8] the target is T1, Mitogen-activated protein kinase 13 (Homo sapiens) (UniProt O15264).
T1 sequence (whole entry): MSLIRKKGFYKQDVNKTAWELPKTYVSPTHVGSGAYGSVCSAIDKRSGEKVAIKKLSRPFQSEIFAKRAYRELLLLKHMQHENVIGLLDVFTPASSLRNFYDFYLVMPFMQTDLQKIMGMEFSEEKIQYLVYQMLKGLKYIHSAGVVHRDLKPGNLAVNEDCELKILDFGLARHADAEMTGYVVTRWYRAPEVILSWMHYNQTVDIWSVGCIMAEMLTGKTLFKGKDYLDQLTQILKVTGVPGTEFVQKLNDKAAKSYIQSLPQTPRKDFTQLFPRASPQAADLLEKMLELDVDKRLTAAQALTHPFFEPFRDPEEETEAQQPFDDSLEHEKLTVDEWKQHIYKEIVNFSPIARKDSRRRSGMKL
Conditions: at 0.1 µM.

In test [9] the target is T1, Mitogen-activated protein kinase 13 (Homo sapiens). Conditions: at 1 µM.
The target of test [10] is T2, Mitogen-activated protein kinase 12 (Homo sapiens) (UniProt P53778).
T2 sequence (whole entry): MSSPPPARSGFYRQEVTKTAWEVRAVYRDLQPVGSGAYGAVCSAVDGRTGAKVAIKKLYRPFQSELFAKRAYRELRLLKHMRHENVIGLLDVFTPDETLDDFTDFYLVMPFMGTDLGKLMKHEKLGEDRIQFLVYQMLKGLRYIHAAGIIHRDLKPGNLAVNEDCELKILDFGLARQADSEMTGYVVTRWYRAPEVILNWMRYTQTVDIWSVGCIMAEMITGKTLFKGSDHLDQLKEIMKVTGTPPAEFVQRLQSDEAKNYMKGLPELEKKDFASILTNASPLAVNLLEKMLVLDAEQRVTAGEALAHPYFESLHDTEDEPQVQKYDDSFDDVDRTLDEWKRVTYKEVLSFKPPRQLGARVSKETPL
Conditions: at 0.1 µM.

The target of test [11] is T2, Mitogen-activated protein kinase 12 (Homo sapiens). To be noted: at 1 µM.
Test [12] addresses SRSF protein kinase 1 (Homo sapiens) (UniProt Q96SB4). To be noted: at 0.1 µM.
Test [13] shares this target. Conditions: at 1 µM.
Test [14] has as its target Phosphatidylinositol 4,5-bisphosphate 3-kinase catalytic subunit alpha isoform (Homo sapiens) (UniProt P42336). To be noted: at 0.1 µM.
Test [15] has the same target. Conditions: at 1 µM.
For test [16], the target named is T3, Phosphatidylinositol 4,5-bisphosphate 3-kinase catalytic subunit delta isoform (Homo sapiens) (UniProt O00329).
T3 sequence (whole entry): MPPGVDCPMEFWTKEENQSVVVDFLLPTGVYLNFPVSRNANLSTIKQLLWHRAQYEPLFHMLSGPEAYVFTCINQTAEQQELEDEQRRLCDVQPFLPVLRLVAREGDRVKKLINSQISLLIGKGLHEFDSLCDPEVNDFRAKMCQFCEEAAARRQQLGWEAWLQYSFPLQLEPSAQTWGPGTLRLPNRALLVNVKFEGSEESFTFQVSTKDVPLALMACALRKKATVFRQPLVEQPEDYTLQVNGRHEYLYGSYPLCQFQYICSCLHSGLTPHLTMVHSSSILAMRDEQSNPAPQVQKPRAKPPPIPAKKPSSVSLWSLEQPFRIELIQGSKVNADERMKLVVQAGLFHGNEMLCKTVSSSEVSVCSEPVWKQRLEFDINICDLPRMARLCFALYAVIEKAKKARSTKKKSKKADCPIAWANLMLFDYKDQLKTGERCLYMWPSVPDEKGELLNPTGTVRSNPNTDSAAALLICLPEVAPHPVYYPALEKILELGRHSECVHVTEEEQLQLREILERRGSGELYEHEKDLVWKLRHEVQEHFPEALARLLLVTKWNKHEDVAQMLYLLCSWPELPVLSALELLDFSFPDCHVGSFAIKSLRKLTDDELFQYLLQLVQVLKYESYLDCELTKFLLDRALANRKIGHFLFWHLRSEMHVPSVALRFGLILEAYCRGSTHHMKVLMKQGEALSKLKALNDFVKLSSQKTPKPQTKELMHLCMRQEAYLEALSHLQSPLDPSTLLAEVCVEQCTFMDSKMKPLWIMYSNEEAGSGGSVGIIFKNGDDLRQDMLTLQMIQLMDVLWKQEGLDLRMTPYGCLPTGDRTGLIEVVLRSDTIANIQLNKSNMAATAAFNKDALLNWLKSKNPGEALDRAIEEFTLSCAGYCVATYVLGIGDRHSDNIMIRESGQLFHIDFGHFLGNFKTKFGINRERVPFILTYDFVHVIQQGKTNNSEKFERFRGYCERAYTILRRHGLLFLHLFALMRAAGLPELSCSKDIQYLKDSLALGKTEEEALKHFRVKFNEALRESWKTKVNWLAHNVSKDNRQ
To be noted: at 0.1 µM.

The target of test [17] is T3, Phosphatidylinositol 4,5-bisphosphate 3-kinase catalytic subunit delta isoform (Homo sapiens). Conditions: at 1 µM.
Test [18] has as its target Phosphatidylinositol 4-kinase beta (Homo sapiens) (UniProt Q9UBF8). To be noted: at 0.1 µM.
Test [19] has the same target. To be noted: at 1 µM.
In test [20] the target is Sphingosine kinase 1 (Homo sapiens) (UniProt Q9NYA1). Conditions: at 0.1 µM.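 Also: mean percent inhibition of SPHK1 activity, measured within the GSK PKIS screening panel.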

SMILES strings stand for the structures.

Sequence of Phosphatidylinositol 4-kinase beta (Homo sapiens) (Q9UBF8 2-816 limits assumed): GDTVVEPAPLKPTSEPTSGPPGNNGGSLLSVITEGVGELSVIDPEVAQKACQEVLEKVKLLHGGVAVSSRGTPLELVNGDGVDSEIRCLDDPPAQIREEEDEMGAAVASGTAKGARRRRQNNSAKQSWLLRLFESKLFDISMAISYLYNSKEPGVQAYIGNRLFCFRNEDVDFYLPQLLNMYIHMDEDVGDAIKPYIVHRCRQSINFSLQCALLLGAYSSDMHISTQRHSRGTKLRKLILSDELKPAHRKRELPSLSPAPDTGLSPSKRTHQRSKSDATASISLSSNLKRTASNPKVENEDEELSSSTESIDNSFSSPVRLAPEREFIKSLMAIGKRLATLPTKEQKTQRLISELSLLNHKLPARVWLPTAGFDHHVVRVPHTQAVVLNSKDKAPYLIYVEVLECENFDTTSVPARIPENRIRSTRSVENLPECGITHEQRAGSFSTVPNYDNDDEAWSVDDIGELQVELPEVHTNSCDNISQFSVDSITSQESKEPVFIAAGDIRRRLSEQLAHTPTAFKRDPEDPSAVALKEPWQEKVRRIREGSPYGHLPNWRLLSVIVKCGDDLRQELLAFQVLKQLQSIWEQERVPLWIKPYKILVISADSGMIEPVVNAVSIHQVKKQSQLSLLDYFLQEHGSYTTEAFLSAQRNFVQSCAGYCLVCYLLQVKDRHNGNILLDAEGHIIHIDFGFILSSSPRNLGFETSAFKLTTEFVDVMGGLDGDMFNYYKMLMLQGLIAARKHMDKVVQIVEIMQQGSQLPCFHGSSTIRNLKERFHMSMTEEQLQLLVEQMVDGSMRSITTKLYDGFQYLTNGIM
Sequence of Mitogen-activated protein kinase 11 (Homo sapiens) (Q15759 whole entry): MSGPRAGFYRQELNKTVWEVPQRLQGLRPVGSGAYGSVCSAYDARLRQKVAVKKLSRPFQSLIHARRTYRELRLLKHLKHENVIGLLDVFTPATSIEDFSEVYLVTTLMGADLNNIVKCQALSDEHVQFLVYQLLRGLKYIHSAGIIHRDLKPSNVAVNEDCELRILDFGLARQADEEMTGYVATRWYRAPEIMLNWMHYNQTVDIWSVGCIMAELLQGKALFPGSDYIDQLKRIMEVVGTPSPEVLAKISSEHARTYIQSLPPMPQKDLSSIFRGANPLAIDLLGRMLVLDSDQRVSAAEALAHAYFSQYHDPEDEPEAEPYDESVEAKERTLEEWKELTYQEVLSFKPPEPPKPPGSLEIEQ
Sequence of SRSF protein kinase 3 (Homo sapiens) (Q9UPE1 whole entry): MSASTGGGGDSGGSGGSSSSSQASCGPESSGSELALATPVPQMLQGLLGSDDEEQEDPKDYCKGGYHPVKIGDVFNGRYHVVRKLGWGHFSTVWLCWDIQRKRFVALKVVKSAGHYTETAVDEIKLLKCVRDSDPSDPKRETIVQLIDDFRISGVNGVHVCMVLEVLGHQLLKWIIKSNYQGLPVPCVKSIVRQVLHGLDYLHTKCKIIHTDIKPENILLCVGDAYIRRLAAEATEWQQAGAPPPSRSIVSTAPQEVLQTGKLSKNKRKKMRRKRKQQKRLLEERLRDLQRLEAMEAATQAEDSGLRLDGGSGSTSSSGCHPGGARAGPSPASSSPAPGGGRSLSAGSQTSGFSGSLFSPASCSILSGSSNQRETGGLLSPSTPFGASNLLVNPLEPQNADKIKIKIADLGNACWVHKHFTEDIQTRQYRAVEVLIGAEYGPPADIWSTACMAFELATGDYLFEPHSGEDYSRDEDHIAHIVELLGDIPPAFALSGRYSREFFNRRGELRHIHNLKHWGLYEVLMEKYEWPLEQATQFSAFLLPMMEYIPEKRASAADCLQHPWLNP
Sequence of Mitogen-activated protein kinase 3 (Homo sapiens) (P27361 whole entry): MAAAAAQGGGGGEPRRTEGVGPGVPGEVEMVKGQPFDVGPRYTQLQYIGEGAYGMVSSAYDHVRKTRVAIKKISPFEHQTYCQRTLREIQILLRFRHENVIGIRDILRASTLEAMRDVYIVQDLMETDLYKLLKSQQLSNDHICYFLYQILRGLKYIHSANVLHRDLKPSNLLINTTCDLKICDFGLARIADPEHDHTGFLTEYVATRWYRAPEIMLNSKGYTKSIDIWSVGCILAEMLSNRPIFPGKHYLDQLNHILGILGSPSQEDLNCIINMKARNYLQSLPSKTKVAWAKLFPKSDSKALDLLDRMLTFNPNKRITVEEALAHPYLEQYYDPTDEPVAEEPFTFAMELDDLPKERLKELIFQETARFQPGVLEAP
Sequence of Phosphatidylinositol 4,5-bisphosphate 3-kinase catalytic subunit alpha isoform (Homo sapiens) (P42336 whole entry, canonical isoform): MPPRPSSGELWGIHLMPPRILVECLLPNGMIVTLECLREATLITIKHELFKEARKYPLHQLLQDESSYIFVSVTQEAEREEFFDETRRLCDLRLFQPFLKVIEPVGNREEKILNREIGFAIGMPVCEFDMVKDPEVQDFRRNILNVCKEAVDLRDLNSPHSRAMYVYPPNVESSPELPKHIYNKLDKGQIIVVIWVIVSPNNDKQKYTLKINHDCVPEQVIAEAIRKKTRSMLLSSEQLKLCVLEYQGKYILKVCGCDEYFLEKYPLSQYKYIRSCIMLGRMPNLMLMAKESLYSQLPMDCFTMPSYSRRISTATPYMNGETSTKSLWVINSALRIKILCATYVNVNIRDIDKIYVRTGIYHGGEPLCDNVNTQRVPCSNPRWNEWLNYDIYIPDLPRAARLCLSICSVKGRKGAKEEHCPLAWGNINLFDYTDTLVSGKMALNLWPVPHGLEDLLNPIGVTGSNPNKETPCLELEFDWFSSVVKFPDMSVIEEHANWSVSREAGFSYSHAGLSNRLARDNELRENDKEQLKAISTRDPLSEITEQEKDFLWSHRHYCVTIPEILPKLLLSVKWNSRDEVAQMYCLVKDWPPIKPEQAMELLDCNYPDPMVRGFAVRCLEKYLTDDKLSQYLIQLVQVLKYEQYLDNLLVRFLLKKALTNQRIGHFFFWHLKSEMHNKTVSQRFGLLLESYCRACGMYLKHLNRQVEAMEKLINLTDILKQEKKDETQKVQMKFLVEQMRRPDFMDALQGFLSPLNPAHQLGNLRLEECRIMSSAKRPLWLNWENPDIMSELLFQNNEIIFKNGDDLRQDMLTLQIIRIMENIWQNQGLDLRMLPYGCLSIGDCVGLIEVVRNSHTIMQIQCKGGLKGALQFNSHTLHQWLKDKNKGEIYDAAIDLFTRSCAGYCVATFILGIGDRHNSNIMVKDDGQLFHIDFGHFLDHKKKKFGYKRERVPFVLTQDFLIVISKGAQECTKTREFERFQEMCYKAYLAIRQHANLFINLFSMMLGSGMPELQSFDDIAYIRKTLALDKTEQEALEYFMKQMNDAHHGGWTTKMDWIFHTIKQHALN
Sequence of Sphingosine kinase 1 (Homo sapiens) (Q9NYA1 whole entry): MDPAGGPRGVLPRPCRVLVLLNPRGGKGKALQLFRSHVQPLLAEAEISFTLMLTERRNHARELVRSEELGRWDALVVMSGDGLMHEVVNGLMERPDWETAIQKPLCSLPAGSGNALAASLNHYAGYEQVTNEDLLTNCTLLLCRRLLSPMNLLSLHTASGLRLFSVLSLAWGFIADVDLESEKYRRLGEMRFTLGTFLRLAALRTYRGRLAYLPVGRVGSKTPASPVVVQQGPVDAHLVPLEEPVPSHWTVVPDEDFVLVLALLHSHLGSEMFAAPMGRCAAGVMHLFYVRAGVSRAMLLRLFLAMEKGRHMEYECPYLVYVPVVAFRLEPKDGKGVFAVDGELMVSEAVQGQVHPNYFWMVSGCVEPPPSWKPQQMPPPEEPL
Sequence of SRSF protein kinase 1 (Homo sapiens) (Q96SB4 whole entry): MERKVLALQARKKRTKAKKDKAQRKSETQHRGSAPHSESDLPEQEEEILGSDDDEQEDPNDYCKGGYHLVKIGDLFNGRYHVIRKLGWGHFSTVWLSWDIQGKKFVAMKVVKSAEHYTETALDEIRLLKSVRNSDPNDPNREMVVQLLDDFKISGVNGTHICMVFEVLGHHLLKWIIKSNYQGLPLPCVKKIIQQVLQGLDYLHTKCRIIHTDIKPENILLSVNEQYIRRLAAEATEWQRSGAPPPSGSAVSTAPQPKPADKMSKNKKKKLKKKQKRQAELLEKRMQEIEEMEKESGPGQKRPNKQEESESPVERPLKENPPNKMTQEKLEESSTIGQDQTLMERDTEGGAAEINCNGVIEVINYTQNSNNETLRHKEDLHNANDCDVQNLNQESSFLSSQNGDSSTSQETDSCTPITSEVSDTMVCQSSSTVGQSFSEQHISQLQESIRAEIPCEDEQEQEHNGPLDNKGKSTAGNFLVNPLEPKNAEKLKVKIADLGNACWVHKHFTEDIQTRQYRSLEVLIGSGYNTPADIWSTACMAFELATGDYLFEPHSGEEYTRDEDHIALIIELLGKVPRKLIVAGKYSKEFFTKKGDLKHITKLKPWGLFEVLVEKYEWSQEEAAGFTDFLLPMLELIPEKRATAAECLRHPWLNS
Sequence of Mitogen-activated protein kinase 14 (Homo sapiens) (Q16539 whole entry): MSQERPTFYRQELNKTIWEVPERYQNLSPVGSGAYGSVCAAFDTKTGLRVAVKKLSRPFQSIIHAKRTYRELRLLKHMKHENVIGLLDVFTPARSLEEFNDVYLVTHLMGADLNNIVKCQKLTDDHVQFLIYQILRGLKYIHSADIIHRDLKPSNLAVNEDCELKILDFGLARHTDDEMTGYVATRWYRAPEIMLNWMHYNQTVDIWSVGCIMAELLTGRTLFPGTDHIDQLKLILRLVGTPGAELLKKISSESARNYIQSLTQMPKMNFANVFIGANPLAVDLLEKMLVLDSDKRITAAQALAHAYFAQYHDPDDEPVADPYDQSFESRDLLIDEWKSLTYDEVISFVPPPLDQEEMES

On to `COc1cccc(-c2c[nH]c3c(N/N=C/c4ccncc4)ncnc23)c1`, for which the inhibition in test [1] is 6.39%; in test [2], 1.36%; in test [3], 1.67%; in test [4] it was 7.04%; in test [5], 13.3%; in test [6], 2.44%. Besides, the inhibition in [7] stood at 7.25%; in [8], 6.19%; in test [9], 38.2%; in [10], 1.88%; in test [11], 14.7%; in [12], 0.71%. The inhibition in test [13] is -1.68%; in test [14], 1.14%; in test [15] it was 4.14%; in test [16], 0.94%; in test [17], 3.3%; in test [18] it was -3.02%. Further, the inhibition was 0.08% in [19] and -4.21% in [20].

For `CCNC(=O)O[C@H]1CN[C@H](C#Cc2cc3ncnc(Nc4ccc(OCc5cccc(F)c5)c(Cl)c4)c3s2)C1`, the inhibition stood at 1.29% in test [1]; 1.52% in [2]; 0.88% in test [3]; 1.94% in test [4]; 5.4% in test [5]; 4.81% in [6]. Moreover, the inhibition in test [7] was -1.11%; in [8] it was 1.7%; in test [9], 2.64%; in [10] it was -0.39%; in test [11] it was 0.98%; in [12], -1.03%. The inhibition in [13] was -0.8%; in test [14], 3.18%; in test [15], 29%; in test [16], 2.96%; in test [17] it was 17.2%; in test [18] it was -1.09%. The inhibition was found to be 0.43% in [19] and 0.82% in test [20].

Regarding `Nc1ncc(-c2cccc(S(N)(=O)=O)c2)c2scc(-c3ccc(F)c(Cl)c3)c12`, the inhibition in [1] was 5.48%; in test [2] it was -1.03%; in [3], 0.1%; in test [4], 13.9%; in test [5] it was 55.9%; in [6], 21.8%. The inhibition in [7] is 62.3%; in [8], 3.01%; in test [9], 1.94%; in test [10], 2.88%; in test [11], 3.12%; in test [12] it was -2.06%. The inhibition in test [13] is -3.1%; in test [14], 4.44%; in [15], 8.82%; in test [16], 1.02%; in test [17] it was 3.18%; in [18], 7.12%. Besides, the inhibition is 1.6% in test [19] and -0.6% in test [20].

In the case of `Cc1cccc2c1NC(=O)/C2=N\Nc1ccc(S(N)(=O)=O)cc1`, the inhibition in test [1] is 2.55%; in [2] it was 0.51%; in [3] it was 1.03%; in test [4], 3.09%; in [5], 5.54%; in test [6] it was 1.05%. The inhibition in [7] is 1.3%; in test [8], 1.89%; in test [9], 3.48%; in [10], -3.68%; in [11], 0.72%; in test [12], -0.92%. For the same molecule, the inhibition in test [13] is -1.02%; in test [14] it was 2.47%; in test [15], 1.9%; in test [16], 1.83%; in test [17], 3.28%; in test [18] it was -4.22%. The results for the inhibition in [19] and in [20] were -2.85% and 0.78%, respectively.

Regarding `COc1cc(N2CCN(C(C)C)CC2)ccc1Nc1nc(Nc2ccc(F)cc2C(N)=O)c2cc[nH]c2n1`, the inhibition came out at 5.68% in [1]; 4.97% in test [2]; 4.84% in test [3]; 4.36% in [4]; 8.96% in test [5]; 1.51% in [6]. The inhibition in [7] was 9.48%; in [8], 0.06%; in test [9], 2.28%; in [10], 0.86%; in test [11], 2.22%; in [12], -2.51%. Further, the inhibition is 1.46% in [13]; 0.53% in [14]; 0.95% in [15]; -1.34% in test [16]; 2.71% in test [17]; 0.5% in test [18]. In addition, the inhibition in test [19] is -1.98%; in test [20] it was 0.81%.

As to `CS(=O)(=O)CCNCc1coc(-c2ccc3ncnc(Nc4ccc(OCc5ccccc5)cc4)c3c2)c1`, the inhibition in test [1] is 4.16%; in test [2], 0.59%; in [3] it was -0.06%; in [4], 3.52%; in test [5], 5.25%; in test [6], 1.13%. Also, the inhibition in test [7] is 5.1%; in [8], 1.6%; in test [9], 1.56%; in [10], 1.93%; in test [11], 3.41%; in test [12], -2.53%. In addition, the inhibition was -3.45% in test [13]; 2.17% in test [14]; 3.25% in test [15]; 0.39% in test [16]; 0.49% in test [17]; -2.05% in [18]. Further, the inhibition in [19] is -3.75%; in test [20] it was 4.73%.

Regarding `CNC(=O)c1cccc(C#Cc2cncnc2Nc2ccc(OCc3cccc(F)c3)c(Cl)c2)c1`, the inhibition in test [1] was 0.63%; in test [2], -4.28%; in test [3], -0.55%; in test [4], -0.67%; in [5], 3.2%; in test [6], 1.64%. Moreover, the inhibition in [7] is 1.73%; in test [8] it was -0.77%; in test [9], -0.49%; in [10] it was 0.07%; in test [11] it was -0.21%; in test [12], -1.88%. Also, the inhibition is 0.32% in test [13]; 0.38% in [14]; -2.56% in test [15]; 0.74% in [16]; -1.1% in test [17]; 1.78% in [18]. Further, the inhibition in test [19] was 1.45%; in test [20], 0.36%.
